Among the data in PubChem BioAssay (NCATS) are outcome values, retold here.

Records with an inconclusive call do not appear. The source made the active and inactive calls. The call rests on the fitted dose curve; in most records, active means well fitted cell-killing curve with a large enough effect; inconclusive means small, poorly fitted or top-dose-only effect; inactive means flat fitted curve, though single readings scatter.

The experiment in a line: Cell Viability - LYMP2-026 (AID 989). Further: nearly all actives have a fitted effect of over 50% in size. Particulars: LYMP2-026 lymphoblastoid cell viability, qHTS; series mostly up to 92.2 µM. The text has this:
NIH Chemical Genomics Center [NCGC]
NIH Molecular Libraries Screening Centers Network [MLSCN]
National Institutes of Environmental Health Sciences [NIEHS]
National Toxicology Program [NTP]
We have developed a 1536-well cell-based assay for quantitative high throughput screening (qHTS) against a number of cell lines to determine in vitro cytotoxicity of small molecules. This particular assay uses a human lymphoblastoid cell line (LYMP2-026) purchased from Coriell Institute for Medical Research.
NCGC Assay Protocol Summary:
The CellTiter-Glo luminescent cell viability assay (Promega) is a homogeneous method to measure the number of viable cells in culture. The end point readout of this assay is based on quantitation of intracellular ATP, an indicator of metabolic activity, using the luciferase reaction. Luciferase catalyzes the oxidation of beetle Luciferin to oxyluciferin and light in the presence of ATP. The luminescent signal is proportional to amount of ATP present.
Using the CellTiter-Glo luminescent cell viability assay, the amount of cellular ATP was measured in the lymphoblastoid cell line with complete culture medium following compound treatment for 24 hours. The assay was performed in opaque white Kalypsys 1536-well plates. In the screen, tetraoctylammonium bromide was used as positive control. Library compounds were measured for their ability to cause acute toxicity in the cell line, as reflected by a decrease in intracellular ATP levels, in a concentration-dependent manner. […] AC50 values were determined from concentration-response data modeled with the standard Hill equation.
qHTS protocol for CellTiter Glo lymphoblastoid cellular assay
[Step] [Parameter] [Value] [Description]
1. Reagent; 5 uL; 2500 lymphoblastoid cells/well
2. Time; 5 hr; 37 C incubation
4. Controls; 23 nL; Tetraoctylammonium bromide 6.4pM to 92 uM
5. Time; 24 hr; 37 C incubation
6. Reagent; 5 uL; CellTiter Glo reagent
7. Time; 30 min; Room Temperature
8. Detection; Luminescence; Viewlux plate reader
Keywords: cell viability, cytotoxicity, lymphoblastoid cell line, luminescence, NTPHTS, NTPHTS_NCGC, NIEHS, DSSTox, MLSMR, MLSCN, NIH Roadmap, qHTS, NCGC
Regarding `Cc1ncc[nH]1`, the result was inactive.

For `CC(C)O`, the result was inactive.

Consider `Nc1ncnc2c1ncn2[C@H]1CC[C@@H](CO)O1`, for which the call was inactive.

With `CC1=CCC2CC1C2(C)C` (configuration not stated), the molecule was called inactive.

Take `NC(N)=O`: the molecule was classed as inactive.

On to `OB(O)O`, for which the result was inactive.

`c1ccc2ccccc2c1`: the call was inactive.

On to `CC1=CC(=O)NS(=O)(=O)O1`, for which the molecule was called inactive.

For the molecule `CCCCC`, the molecule was called inactive.

Turning to `CCCCO`, the molecule was classed as inactive.

On to `CO/N=C(/C(=O)N[C@@H]1C(=O)N2C(C(=O)O)=C(COC(N)=O)CS[C@H]12)c1ccco1`, for which the molecule was called inactive.

Regarding `OC[C@H]1O[C@@H]2O[C@H]3[C@H](O)[C@@H](O)[C@@H](O[C@H]4[C@H](O)[C@@H](O)[C@@H](O[C@H]5[C@H](O)[C@@H](O)[C@@H](O[C@H]6[C@H](O)[C@@H](O)[C@@H](O[C@H]7[C@H](O)[C@@H](O)[C@@H](O[C@H]1[C@H](O)[C@H]2O)O[C@@H]7CO)O[C@@H]6CO)O[C@@H]5CO)O[C@@H]4CO)O[C@@H]3CO`, the outcome was inactive.

For `NCCN`, the call was inactive.

With `C[C@H](CCC(=O)O)[C@H]1CC[C@H]2[C@@H]3CC[C@@H]4C[C@H](O)CC[C@]4(C)[C@H]3C[C@H](O)[C@]12C`, the call was inactive.

On to `COC(=O)c1ccccc1O`, for which the result was inactive.

In the case of `Nc1ccc(N=Nc2ccccc2)c(N)n1`, the result was inactive.

Take `CC[C@H]1OC(=O)[C@H](C)[C@@H](O[C@H]2C[C@@](C)(OC)[C@@H](O)[C@H](C)O2)[C@H](C)[C@@H](O[C@@H]2O[C@H](C)C[C@H](N(C)C)[C@H]2O)[C@](C)(O)C[C@@H](C)CN(C)[C@H](C)[C@@H](O)[C@]1(C)O`: the molecule was called inactive.

In the case of `Cc1ccc(S(=O)(=O)O)cc1C`, the call was inactive.

With `Oc1cccc(O)c1O`, the molecule was called inactive.

In the case of `CO`, the result was inactive.

With `OCC(O)CO`, the molecule was called inactive.

With `C/C=C/C=C/C(=O)O`, the result was inactive.

Take `C[C@H](CCC(=O)O)[C@H]1CC[C@H]2[C@@H]3[C@H](O)C[C@@H]4C[C@H](O)CC[C@]4(C)[C@H]3C[C@H](O)[C@]12C`: the result was inactive.

For the molecule `OCc1ccccc1`, the call was inactive.

On to `Oc1ccc(/C=C/c2cc(O)cc(O)c2)cc1`, for which the outcome was inactive.

Take `OCl`: the molecule was called inactive.

Turning to `CCOC(C)OCC`, the molecule was called inactive.

Regarding `ClC(Cl)Cl`, the outcome was inactive.

Turning to `O=P(O)(O)O`, the call was inactive.

For the molecule `[O-][N+](=Nc1ccccc1)c1ccccc1`, the outcome was inactive.

With `Nc1nccs1`, the call was inactive.

In the case of `CC(C)(C)CC(C)(C)c1ccc(OCCO)cc1`, the molecule was classed as inactive.
